# In the library only some 2.6% were active in any assay of this set; here they are far more common.
# PRMT1 FP inh – PRMT1 methyltransferase inhibitors, primary screen, biochemical, fluorescence polarization; Protein arginine N-methyltransferase 1 (Homo sapiens), Q99873; recombinant PRMT1, activity-based probe fluorescence polarization; inhibition, % at 2.79 µM; 370,000 tested, 1.3% active;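 active = inhibition above about 21% made by adding two undisclosed values, limit read from the data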
# TLR4 MyD88 comp – inhibitors of TLR4-MyD88 association in cells, primary screen, cell-based, HeLa CL3-4, BLA complementation, FRET ratio | AID 861, 2007 | Toll-like receptor 4 (Homo sapiens) + Myeloid differentiation primary response protein … | HeLa CL3-4 TLR4/MyD88 BLA complementation | 200,000 tested, 0.18% active | inhibition, % at 8.4 µM; in the data active = inhibition above about 25%;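 note: 0% = vehicle and 100% = reference inhibitor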
# NOD2-RIPK2 inh – NOD2-RIPK2 binding disruptors in cells, primary screen, fluorescence, CHO cells, BLA complementation; inhibition, % at 4.98 µM; CCF4 ratio; AID 624267, 2012; 360,000 tested, 0.38% active; Receptor-interacting serine/threonine-protein kinase 2 (Homo sapiens), O43353; in the data active = inhibition above about 21%;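 note: 0% = vehicle only and 100% = reference blocker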
# TLR9-MyD88 block – inhibitors of TLR9-MyD88 association in cells, primary screen, cell-based, CHO, BLA complementation, fluorescence; 340,000 tested, 0.21% active; inhibition, % at 4.98 µM; CCF4 FRET ratio; AID 504734, 2011; Toll-like receptor 9 (Homo sapiens) + Myeloid differentiation primary response protein …;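 active = inhibition above the mean over all tested compounds plus 3 SD, cut at about 21% in these data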;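 note: 0% = DMSO only wells and 100% = clavulanate BLA inhibitor control wells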
# Exocytosis inh – LAMP-1 surface exposure blockers, TALL-104 cells – cell-based, flow cytometry, MLPCN library, primary screen. TALL-104 LAMP-1 surface exposure; cells stimulated with thapsigargin and PMA. inhibition, % at 10 µM. 360,000 tested, 0.66% active;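 active = inhibition above about 55%, limit read from the data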
# ABHD5-PLIN5 inh – ABHD5-PLIN5 interaction inhibitors, primary screen, cell lysate, split luciferase complementation, luminescence | Perilipin-5 (Homo sapiens) + 1-acylglycerol-3-phosphate O-acyltransferase ABHD5 (Homo … | Split G. princeps luciferase complementation, 4 h | inhibition, % at 4 µM | 360,000 tested, 0.78% active | AID 602281, 2012;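 active = inhibition above the mean inhibition across every tested compound plus 3 SD, cut at about 22% in these data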;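 note: 0% = DMSO only wells and the 100% control is not disclosed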
# NOD2 RIPK2 conf – NOD2-RIPK2 binding disruptors, retest, confirmation, fluorescence, CHO cells, BLA complementation, triplicate | inhibition, % at 4.98 µM | CCF4 FRET | shares compounds with NOD2-RIPK2 inh | 1,200 tested, 70% active;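 active = mean inhibition across replicates above a set limit taken from the earlier primary screen, cut at about 21% in these data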;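 note: 0% = DMSO-only wells and the high end = clavulanate BLA-blocked wells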
# BLA counter – NOD2-RIPK2 counterscreen BLA reporter activity; AID 624371; inhibition, % at 4.98 µM; shares compounds with NOD2-RIPK2 inh; CHO BLA reporter, CCF4 FRET ratio; 1,200 tested, 57% active;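 active = mean inhibition above the low-control mean inhibition plus three low-control SD, cut at about 11% in these data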;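 note: 0% = DMSO only wells and 100% = clavulanate high control wells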
# * marks the source's active call; other numbers are inactive results; . = no result given.
SMILES,PRMT1 FP inh,TLR4 MyD88 comp,NOD2-RIPK2 inh,TLR9-MyD88 block,Exocytosis inh,ABHD5-PLIN5 inh,NOD2 RIPK2 conf,BLA counter
Cc1ccc(-n2nc3c(N4CCC(C(=O)NCc5ccccc5C)CC4)nnc(C)c3c2C)cc1,.,.,24.0*,5.7,30.7,12.0,36.5*,7.4
CCOc1ccc(C(=O)/C=C/c2cn(CN3CCN(C)CC3)c3ccccc23)cc1,0.0,14.8,26.1*,16.1,-2.4,-5.0,23.7*,36.7*
CCOC(=O)C[n+]1ccc2c([nH]c3ccccc32)c1C,1.3,.,38.3*,-4.8,-6.3,0.3,3.5,-4.0
Cc1ccc(C)c(Cn2c3ccccc3c3cnn(CC(=O)NCCCN4CCCCC4)c(=O)c32)c1,-2.7,.,21.1*,-7.6,21.4,15.5,14.0,-0.2
CC(C)(C)c1ccc(Cn2cnc(-c3ccc([N+](=O)[O-])cc3)c2)cc1,2.0,-6.8,2.6,7.6,13.1,-11.7,.,.
CC1CCCCN1C(=O)c1ccc(CNC(=O)c2cccc(Br)c2)cc1 (stereo not given),0.7,.,.,.,.,.,.,.
O=C1CCN(Cc2ccccc2)CCN1[C@H](CO)c1ccccc1,-2.0,.,6.5,-8.0,-3.6,1.1,.,.
O=C(Cn1nnc(N2CCOCC2)n1)NN=Cc1ccccc1Cl,1.5,.,.,.,.,.,.,.
COC(=O)[C@]12C[C@H](CC(=O)N3CCOCC3)C(=O)N(Cc3ccc4c(c3)OCO4)C1=C[C@H](COCc1ccccc1)O[C@@H]2C,5.2,.,.,.,.,.,.,.
O=[N+]([O-])c1ccc(Nc2ccccn2)c([N+](=O)[O-])c1,-1.7,-1.8,1.6,-3.9,-0.6,6.6,.,.
COC(=O)CNC(=O)CN1C(=O)N(c2ccccc2)C(N(O)C(=O)Nc2ccccc2)C1(C)C (stereo not given),2.1,-18.7,-0.4,-8.9,-2.0,-1.1,.,.
O=C(Nc1nc2cc3c(cc2s1)OCO3)c1ccc(N2C(=O)CCC2=O)cc1,-0.5,.,22.4*,1.4,2.2,-1.0,32.1*,30.6*
CC1(C)Cc2c(c(N3CCCC3)nc3sc(C(=O)Nc4ccccc4)c(N)c23)CO1,5.7,.,-9.4,-7.0,2.6,-5.5,.,.
CCCCNC(=O)C(C)N(CCN(C)C)C(=O)CCCN1C(=O)NC(c2ccc([N+](=O)[O-])cc2)C(C(=O)OCc2ccccc2)=C1C (stereo not given),.,.,21.9*,0.5,35.7,14.2,2.1,-13.1
N#Cc1ccc(C(C(=O)NCc2ccccc2)n2c(=O)c(-c3cc4ccccc4[nH]3)nc3ccccc32)cc1 (stereo not given),10.0,.,57.8*,.,1.4,4.0,54.0*,72.0*
CCOc1ccc(CNC(=O)C2CCN(c3nnc(C)c4c(C)n(-c5ccc(C)cc5)nc34)CC2)cc1,-0.1,.,35.9*,7.2,43.1,9.5,47.6*,18.9*
O=S(=O)(c1ccccc1)N1CCCc2nc(-c3ccc(F)cc3)ccc21,-1.3,.,.,.,.,.,.,.
COc1ccc(-c2c(C(=O)c3ccc(Br)cc3)[nH]c(N)c2C(=O)NCCc2c[nH]c3ccccc23)cc1OC,0.9,.,.,.,.,.,.,.
Cc1ccc(NC(=O)CSCc2ccco2)cc1,6.4,-7.8,-9.9,4.2,-1.5,-4.5,.,.
O=C1c2ccccc2C(=O)N1c1nccs1,1.6,.,-6.9,1.3,11.9,7.5,.,.
Cc1ccc(C)c(CN2CCC(CNC(=O)Nc3ccc(Br)cc3F)CC2)c1,-1.7,.,0.1,-14.2,50.3,-2.1,.,.
O=C1OCCN1C(=O)[C@H]1[C@H](c2ccc(F)cc2)C(c2cccc(Cl)c2)=NN1c1ccccc1,8.3,.,28.1*,-5.1,-1.0,-6.5,16.9,44.2*
Cc1ccc(S(=O)(=O)Nc2cccc3cccnc23)cc1,-1.0,17.2,38.3*,35.8*,4.5,-0.2,59.0*,25.0*
CCOC(=O)c1ccc(NC(=O)CSc2nnc(-c3cccc(C)c3)n2C)cc1,0.1,.,.,.,.,.,.,.
O=C(CN1C(=O)c2ccccc2S1(=O)=O)NCCSCc1cccc(Cl)c1,9.0,.,28.7*,4.1,-16.5,0.5,1.6,-0.5
SMILES,PRMT1 FP inh,TLR4 MyD88 comp,NOD2-RIPK2 inh,TLR9-MyD88 block,Exocytosis inh,ABHD5-PLIN5 inh,NOD2 RIPK2 conf,BLA counter
N#Cc1ccc(S(=O)(=O)N2CCCc3nc(-c4ccc(F)cc4)ccc32)cc1,0.9,.,.,.,.,.,.,.
COc1ccccc1/C=C(/NC(=O)c1ccc(Cl)cc1Cl)C(=O)O,-0.1,-7.4,31.8*,7.0,1.6,-0.7,6.9,1.4
O=c1[nH]c2cc3c(cc2cc1CN(Cc1nnnn1CC1CCCO1)C1CCCC1)OCO3 (stereo not given),0.5,-2.6,39.0*,18.1,-1.6,-2.5,-4.5,0.8
CS(=O)(=O)c1ccccc1C(=O)Nc1ccc(-c2nc3ccccc3[nH]2)cc1,-1.6,.,-3.2,6.1,-4.1,3.0,.,.
Cc1ccc(C(=O)Nc2ccc3ncccc3c2)cc1,-0.2,.,-8.1,-2.0,-2.4,-2.2,.,.
COc1ccc(-c2cc(C#N)nc(Cl)n2)cc1,6.1,.,27.8*,5.9,9.3,20.4,39.9*,-1.4
O=C(N/N=C/c1c[nH]c2ccccc12)c1sc2ccccc2c1Cl,-0.3,3.6,2.1,6.8,1.7,3.0,.,.
COc1ccc(N2CCN(C(=O)CCc3c[nH]c4ccccc34)CC2)cc1,1.3,-14.8,6.0,-2.3,-1.4,3.4,.,.
O=C(Nc1ccccc1O)c1ccc(C(=O)c2ccccc2)o1,-1.5,.,-11.2,9.7,20.7,-0.8,.,.
COc1ccc(-n2nc(C#N)c(Cl)cc2=O)cc1,11.2,17.3,49.0*,.,10.6,4.7,56.0*,8.0
Cc1ccnc(NC(=O)CCC(=O)N(CC(=O)NCc2ccccc2)c2ccc3c(c2)OCO3)c1,0.3,2.0,32.2*,-2.6,0.6,7.0,-5.8,-4.8
Cc1cccc(C)c1NC(=O)C(c1ccncc1)N1CCN(C)CC1 (stereo not given),1.4,.,-25.5,.,-1.6,1.8,.,.
O=C1CCC[C@H]2C[C@H](NCc3ccc(Cl)c(C(F)(F)F)c3)CC[C@]23CCCN13,-1.5,.,.,.,.,.,.,.
CCOC(=O)[C@]12Cc3c(cc(OC)c(OC)c3OC)[C@H]1N(C1CCCCC1)C(=O)c1cc(OC)ccc12,-0.7,.,29.8*,.,6.5,18.4,28.2*,-4.4
COc1ccc(C(=O)c2coc3ccc(O)c(CN(C)C)c23)cc1,9.2,-5.7,-7.1,-10.7,-4.5,-10.6,.,.

# Screening results (PubChem BioAssay)
